Measured values from PubChem BioAssay.
Active and inactive are the calls of the source.

Key:
[1] = optical density shifts of acrAB sulA E. coli – strain DRC41, OD650, 48 h, E. coli filamentation inducer project, primary screen (AID 1152); settings: higher = more signal, called active from +8 up or from −8 down;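 further: E. coli MC1000 strain DRC41 lacking acrAB efflux pump and sulA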
[2] = probe aLefty1 binding on compound microarray – biochemical, small-molecule microarray, 635/667 nm fluorescence, primary screen (AID 1153); settings: higher = more signal;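 further: score merges spot fluorescence with signal-to-noise ratio from the scanned slide images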
[3] = plasmodial surface anion channel blockers, osmotic lysis – cell-based, P. falciparum Indochina, OD700, 1 h, primary screen (AID 1154); settings: P. falciparum Indochina infected RBC osmotic lysis, higher = more signal, called active from +8 up or from −8 down
[4] = plasmodial surface anion channel blockers, osmotic lysis – cell-based, P. falciparum Indochina, OD700, 2 h, primary screen (AID 1155);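 further: lysis reports solute entry through the parasite surface anion channel PSAC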; settings: P. falciparum Indochina infected erythrocytes, higher = more signal, called active from +8 up or from −8 down
[5] = changes in parasitized red cell lysis, either direction – P. falciparum Indochina, OD700, 3 h, PSAC antagonist project, primary screen (AID 1156); settings: P. falciparum-infected erythrocytes, osmotic lysis, higher = more signal, called active from +8 up or from −8 down
[6] = plasmodial surface anion channel blockers, osmotic lysis – cell-based, P. falciparum Indochina, OD700, 18 h, primary screen (AID 1157); settings: P. falciparum Indochina infected erythrocytes, osmotic lysis OD700, 18 h; higher = more signal, called active from +8 up or from −8 down
[7] = S6 kinase pathway phospho-S6 level changes – cell-based, A549, cytoblot, luminescence, serum-stimulated, primary screen (AID 1158); settings: 5 h, higher = more signal;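 further: serum-stimulated A549 lung adenocarcinoma cells; signal is phosphorylated S6 detected by cytoblot immunostaining with HRP secondary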
[8] = biological target: NADPH oxidase 2 (Homo sapiens) (UniProt P04839); test: compounds shifting NOX2 Amplex Red fluorescence – cell-based, HEK293-NOX2, PMA-stimulated, NOX inhibitor project, primary screen (AID 1159); settings: 45 min, higher = more signal, called active from +8 up or from −8 down; further: test concentration not given here
[9] = biological target: NADPH oxidase 4 (Homo sapiens) (UniProt Q9NPH5); test: compounds shifting NOX4 Amplex Red fluorescence – cell-based, HEK293-NOX4, tetracycline-induced, NOX inhibitor project, primary screen (AID 1160); settings: HEK293-NOX4, Amplex Red H2O2 fluorescence, 45 min; higher = more signal, called active from +8 up or from −8 down
[10] = biological target: NADPH oxidase 5 (Homo sapiens) (UniProt Q96PH1); test: compounds shifting NOX5 Amplex Red fluorescence – cell-based, HEK293-NOX5, NOX inhibitor project, primary screen (AID 1161); settings: HEK293-NOX5, ionomycin, 45 min, higher = more signal
Chain of NADPH oxidase 5 (Homo sapiens) (Q96PH1 whole entry, looked up): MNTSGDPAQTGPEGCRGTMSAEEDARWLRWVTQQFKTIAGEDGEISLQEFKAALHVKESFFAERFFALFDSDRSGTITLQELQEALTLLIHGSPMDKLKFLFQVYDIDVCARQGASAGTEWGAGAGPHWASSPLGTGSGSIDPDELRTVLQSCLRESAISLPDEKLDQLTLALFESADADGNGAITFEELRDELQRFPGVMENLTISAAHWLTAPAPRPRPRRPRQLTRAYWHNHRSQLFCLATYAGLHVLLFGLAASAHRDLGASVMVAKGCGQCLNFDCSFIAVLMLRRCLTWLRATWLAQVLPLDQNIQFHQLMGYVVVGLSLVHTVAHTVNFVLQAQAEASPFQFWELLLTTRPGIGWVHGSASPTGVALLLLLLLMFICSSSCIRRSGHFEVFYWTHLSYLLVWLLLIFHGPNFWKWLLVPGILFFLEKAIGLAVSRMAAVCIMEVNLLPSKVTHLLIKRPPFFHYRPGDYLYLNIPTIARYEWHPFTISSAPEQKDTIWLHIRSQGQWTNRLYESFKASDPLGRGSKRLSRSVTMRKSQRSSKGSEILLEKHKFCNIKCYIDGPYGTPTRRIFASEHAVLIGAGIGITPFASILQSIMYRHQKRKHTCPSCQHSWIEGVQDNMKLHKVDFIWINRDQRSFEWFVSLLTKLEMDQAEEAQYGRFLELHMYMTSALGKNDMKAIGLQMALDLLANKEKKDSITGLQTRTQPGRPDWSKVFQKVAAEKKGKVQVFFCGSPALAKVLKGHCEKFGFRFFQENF

Chain of NADPH oxidase 2 (Homo sapiens) (P04839 whole entry, looked up): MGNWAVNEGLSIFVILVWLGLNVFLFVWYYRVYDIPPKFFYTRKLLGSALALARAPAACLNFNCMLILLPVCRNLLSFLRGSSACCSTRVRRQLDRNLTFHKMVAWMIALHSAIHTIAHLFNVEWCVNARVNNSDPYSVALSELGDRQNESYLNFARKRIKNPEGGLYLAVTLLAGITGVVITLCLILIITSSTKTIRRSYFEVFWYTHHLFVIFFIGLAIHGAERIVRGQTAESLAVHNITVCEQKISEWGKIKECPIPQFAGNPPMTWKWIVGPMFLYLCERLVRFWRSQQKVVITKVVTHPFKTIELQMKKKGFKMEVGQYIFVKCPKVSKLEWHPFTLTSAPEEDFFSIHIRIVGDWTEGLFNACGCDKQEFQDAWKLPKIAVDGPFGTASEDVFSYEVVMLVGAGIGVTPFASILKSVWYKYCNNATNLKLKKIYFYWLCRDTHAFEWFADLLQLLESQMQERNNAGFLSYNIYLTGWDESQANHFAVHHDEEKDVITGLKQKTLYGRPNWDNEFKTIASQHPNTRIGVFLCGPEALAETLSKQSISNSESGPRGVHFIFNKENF
Chain of NADPH oxidase 4 (Homo sapiens) (Q9NPH5 whole entry, looked up): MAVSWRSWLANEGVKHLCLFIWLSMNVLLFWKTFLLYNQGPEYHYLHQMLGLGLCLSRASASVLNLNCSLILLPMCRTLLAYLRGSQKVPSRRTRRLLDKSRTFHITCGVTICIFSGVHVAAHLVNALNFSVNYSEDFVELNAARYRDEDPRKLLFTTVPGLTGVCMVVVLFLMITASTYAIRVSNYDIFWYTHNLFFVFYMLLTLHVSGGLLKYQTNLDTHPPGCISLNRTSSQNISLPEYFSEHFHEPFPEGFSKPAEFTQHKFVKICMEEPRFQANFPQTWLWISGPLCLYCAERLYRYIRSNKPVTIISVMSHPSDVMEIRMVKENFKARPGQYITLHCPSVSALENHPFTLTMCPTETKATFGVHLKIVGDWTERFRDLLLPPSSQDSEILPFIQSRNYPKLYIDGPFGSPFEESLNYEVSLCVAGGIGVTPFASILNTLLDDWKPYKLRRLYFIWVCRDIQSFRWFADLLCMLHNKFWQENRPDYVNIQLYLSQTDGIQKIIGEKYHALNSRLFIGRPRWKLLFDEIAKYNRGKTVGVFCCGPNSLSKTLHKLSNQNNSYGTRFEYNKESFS

| Structure (SMILES) | z-score [1] | composite z-score [2] | z-score [3] | z-score [4] | z-score [5] | z-score [6] | z-score [7] | z-score [8] | z-score [9] | z-score [10] |
| --- | --- | --- | --- | --- | --- | --- | --- | --- | --- | --- |
| C=CCNC(=O)[C@@H]1[C@H]2C(=O)O[C@H](c3ccccc3)[C@H](c3ccccc3)N2[C@H](c2ccc(O)cc2)[C@@]12C(=O)N(C(=O)OCCOC)c1ccc(C#CCNC(N)=O)cc12 | 0.411 (inactive) | 0.0012 | 0.691 (inactive) | -0.836 (inactive) | 0.537 (inactive) | -1.18 (inactive) | 1.32 | 1.08 (inactive) | 0.438 (inactive) | 0.421 |
| O=C1[C@@]23C=C(Br)[C@H](C[C@@H]2CCOC3)[C@@]12CO2 | -0.0625 (inactive) | -0.216 | -0.306 (inactive) | -0.261 (inactive) | -0.0502 (inactive) | 0.0369 (inactive) | -0.31 | -0.172 (inactive) | 0.723 (inactive) | -0.34 |
| C=CCC(OC(C)=O)[C@@H]1[C@@H](N(Cc2cccc3ccccc23)C(=O)c2ccc(-c3ccccc3)cc2)c2cc(OCCCO)ccc2N1C(=O)c1ccc2ccccc2c1 (stereo not given in full) | -0.495 (inactive) | 0.0153 | 0.135 (inactive) | 0.396 (inactive) | -0.182 (inactive) | 0.0644 (inactive) | 0.174 | -0.608 (inactive) | 0.624 (inactive) | -0.535 |
| [N-]=[N+]=Nc1ccccc1[C@@H]1OC(c2ccc(OCCCO)cc2)=N[C@]1(CCS(=O)(=O)c1ccccc1)C(N)=O | 0.307 (inactive) | 0.572 | 29.1 (active) | 26.1 (active) | 1.26 (inactive) | 5.2 (inactive) | 0.0742 | -1.8 (inactive) | 2.14 (inactive) | 0.903 |
| CN1C(=O)C2C=CC(C(O)c3ccc([N+](=O)[O-])cc3)N(N3CCCCC3)C2C1=O (stereo not given) | -1.74 (inactive) | 0.385 | 2.06 (inactive) | 1.36 (inactive) | -0.0207 (inactive) | 0.9 (inactive) | -0.919 | 0.114 (inactive) | -2.07 (inactive) | -1.12 |
| C=CCNC(=O)[C@@H]1[C@H]2C(=O)O[C@H](c3ccccc3)[C@H](c3ccccc3)N2[C@H](c2ccc(O)cc2)[C@@]12C(=O)Nc1ccc(C#CCNC(N)=O)cc12 | -1.29 (inactive) | 0.186 | 0.448 (inactive) | -0.261 (inactive) | -0.519 (inactive) | 0.32 (inactive) | -0.203 | 0.334 (inactive) | -0.211 (inactive) | 0.0297 |
| O=C1O[C@@H](c2ccccc2)[C@@H](c2ccccc2)N2[C@@H](c3ccccc3OCCO)[C@]3(C(=O)Nc4ccc(C#CC5=CCCCC5)cc43)[C@@H](C(=O)N3CCCCCCC3)[C@H]12 | -0.511 (inactive) | 2.96 | -0.0047 (inactive) | 0.0859 (inactive) | -0.339 (inactive) | 0.68 (inactive) | -0.359 | 0.624 (inactive) | 0.55 (inactive) | -0.797 |
| CN1C(=O)C2C=CC(C(O)c3ccco3)N(Nc3ccccc3)C2C1=O (stereo not given) | -1.63 (inactive) | 0.335 | 0.233 (inactive) | 0.742 (inactive) | -0.283 (inactive) | 1.34 (inactive) | -1.2 | -1.76 (inactive) | -3.72 (inactive) | -2.54 |
| CC1CC/C=C\[C@H]2OC34C=CCN(C(C)(C)C)C(=O)[C@H]3N(CCO)C(=O)[C@@H]4C2C(=O)O1 (stereo not given in full) | 0.583 (inactive) | -0.0611 | 2.16 (inactive) | 0.518 (inactive) | -0.474 (inactive) | 0.31 (inactive) | 0.615 | 1.36 (inactive) | 0.126 (inactive) | 2.57 |
| C=C(CCCC)/C(=C/C[C@@H](OC(C)=O)c1ccc(OCCO)cc1)c1cnc2ccccc2c1 | 1.04 (inactive) | 0.0038 | 24 (active) | 6.92 (inactive) | 2.09 (inactive) | 1.34 (inactive) | 0.684 | -1.98 (inactive) | -0.0832 (inactive) | -2.21 |
| C=C(COC)/C(=C/C[C@H](OC(C)=O)c1ccc(CO)o1)c1cc(C(=O)OC)ccc1OC | 0.506 (inactive) | -0.193 | 1.25 (inactive) | -2.29 (inactive) | 0.672 (inactive) | -2.07 (inactive) | 0.873 | -1.85 (inactive) | -1.92 (inactive) | -1.14 |
| COc1ccc(C#Cc2ccc3c(c2)[C@]2(C(=O)N3)[C@H](C(=O)NC[C@H](O)c3ccccc3)[C@H]3C(=O)O[C@H](c4ccccc4)[C@H](c4ccccc4)N3[C@@H]2c2ccc(O)cc2)cc1 | 0.078 (inactive) | -0.0984 | -0.476 (inactive) | 0.657 (inactive) | -1.03 (inactive) | 0.909 (inactive) | -0.434 | 1.25 (inactive) | 0.118 (inactive) | -0.339 |
| CCCC[C@@H]1C[C@H]1[C@@H](NC(=O)c1ccco1)c1ccc(-c2ccccc2)cc1 | -1.73 (inactive) | 0.142 | -0.38 (inactive) | -0.912 (inactive) | 1.59 (inactive) | -1.91 (inactive) | 1.28 | -4.04 (inactive) | -3.5 (inactive) | -2 |
| COc1ccc(/C=C/C=O)cc1 | 0.0676 (inactive) | 0.11 | -0.0134 (inactive) | -0.113 (inactive) | 0.392 (inactive) | 0.0327 (inactive) | -0.416 | -0.721 (inactive) | -0.379 (inactive) | 0.589 |
| CC(=O)NCCCC[C@@H]1NC(=O)[C@@H]2C[C@H](C(=O)NCCCCCNC(=O)CS)[C@H](c3cccc(OCCO)c3)N2C1=O | 1.52 (inactive) | 0.0536 | 1.33 (inactive) | -0.202 (inactive) | 0.344 (inactive) | -1.85 (inactive) | 0.697 | -1.05 (inactive) | 0.489 (inactive) | 0.0642 |
| COc1ccc(C#Cc2ccc3c(c2)[C@]2(C(=O)N3)[C@H](c3ccccc3OCCO)N3[C@H](c4ccccc4)[C@H](c4ccccc4)OC(=O)[C@H]3[C@@H]2C(=O)Nc2nc3ccccc3s2)cc1 | -0.89 (inactive) | 1.78 | 1.35 (inactive) | 1.67 (inactive) | 1.46 (inactive) | 0.457 (inactive) | -0.0333 | -1.26 (inactive) | -0.977 (inactive) | -4.34 |
| O=C1C[C@@](C(=O)NCC(F)(F)F)(c2ccc([N+](=O)[O-])cc2)[C@@H](c2ccc(CO)cc2I)N1C1CCCCC1 | -0.629 (inactive) | 0.165 | 16.9 (active) | 1.79 (inactive) | 2.56 (inactive) | 0.599 (inactive) | -0.417 | 0.979 (inactive) | -0.0876 (inactive) | 0.612 |
| C=C(CCCC)/C(=C/C[C@H](OC(=O)c1ccncc1)c1ccccc1OCCO)c1cnc2ccccc2c1 | -0.244 (inactive) | 0.11 | 23.7 (active) | 4.64 (inactive) | 1.08 (inactive) | 1.02 (inactive) | 0.0376 | -1.22 (inactive) | -0.281 (inactive) | -1.45 |
| COC(=O)[C@H](Cc1ccccc1)N[C@@H](/C=C/C1CC1)[C@H](O)Cc1ccccc1 | 0.0327 (inactive) | -0.239 | 0.738 (inactive) | 0.229 (inactive) | -0.592 (inactive) | 0.428 (inactive) | -0.162 | 0.42 (inactive) | -0.135 (inactive) | -1.41 |
| CCOC(=O)C1=C[C@@H](C(C)(C)C)N(S(=O)(=O)c2ccc(C)cc2)[C@H]1c1ccc(F)cc1 | -1.68 (inactive) | -0.0162 | 0.957 (inactive) | 0.716 (inactive) | -0.862 (inactive) | 0.634 (inactive) | -0.827 | -0.829 (inactive) | -0.217 (inactive) | 0.821 |
| C=CCN1C(=O)[C@]2(O[C@H](CCn3cc([C@H](O)c4ccccc4)nn3)[C@@H]([Si](C)(C)c3ccc(OC)cc3)[C@@H]2C)c2cc(N3CCC3=O)ccc21 | 0.894 (inactive) | 0.188 | 3.76 (inactive) | 1.05 (inactive) | 2.62 (inactive) | 0.721 (inactive) | 2.02 | 0.632 (inactive) | -0.709 (inactive) | -1.74 |
| C=CC[C@]1(C(=O)NCCCOC)N=C(c2ccc(OCCCO)cc2)O[C@H]1c1ccccc1CN=[N+]=[N-] | -0.653 (inactive) | 0.443 | 13.6 (active) | 1.21 (inactive) | 1.37 (inactive) | 0.424 (inactive) | -0.102 | 0.324 (inactive) | 0.649 (inactive) | -0.973 |
| COc1ccc([Si](C)(C)[C@H]2[C@H](CCO)O[C@@]3(C(=O)N(Cc4ccc(N(C=O)c5ccccc5)cc4)c4ccccc43)[C@@H]2C)cc1 | -0.208 (inactive) | 0.0406 | 17.5 (active) | 5.72 (inactive) | -0.149 (inactive) | 1.87 (inactive) | 0.788 | 0.118 (inactive) | 0.859 (inactive) | 2.37 |
